# Over roughly 81,000 sequences, “one-hybrid fitness for binding parS DNA” has its median near -0.17; the highest 2% begin near 0.51. This is one part of a sample in which the highest values are shown more often than they occur.
# B1: Caulobacter ParB omega fusion; a variant is named by its letters at X, in order, B8GW30 (parent)
# chain: MESVVVGEPGMSEGRRGLGRGLSALLGEVDAAPAQAPGEQLGGSREAPIEILQRNPDQPRRTFREEDLEDLSNSIREKGVLQPILVRPSPDTAGEYQIVAGERAWRAAQRAGLKTVPIMVRELDDLAVLEIGIIENVQRADLNVLEEALSYKVLMEKFERTQENIAQTIGKSXSHVANXMRLLXLPDEVQSYLVSGELTAXHARAIAAAADPVALAKQIIEGGLSVRETEALARKAPNLSAGKSKGGRPPRVKDTDTQALESDLSSVLGLDVSIDHRGSTGTLTITYATLEQLDDLCNRLTRGI
# Variants of: B1
# Assay: one-hybrid fitness for binding parS DNA (scaled: cognate 1, non-cognate 0); higher = stronger binding
# Details: with parS DNA site
# How it was run: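 Selection: bacterial one-hybrid in E. coli USO, HIS3 reporter with the site 19 bp from the promoter, 48 hours at 37°C on M9-minus-histidine plus 0.1 mM IPTG and 5 mM 3-AT. Libraries were Caulobacter ParB with four randomised specificity codons, sequenced on Illumina before and after selection. Fitness is the rescaled log change in variant-to-wild-type read ratio, anchored to the cognate and non-cognate sites.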
row,Variant,one-hybrid fitness for binding parS DNA
1,RVPM,≤ 0.2
2,RVIQ,≤ 0.2
3,RVIT,0.703
4,RVIF,≤ 0.2
5,RVPT,0.529
6,RVPK,≤ 0.2
7,CFTG,≤ 0.2
8,TTVP,≤ 0.2
9,PCIV,≤ 0.2
10,RNVA,0.312
11,RNYA,0.467
12,RNDA,0.354
13,RNNA,0.529
14,RNSA,0.495
15,RNQA,0.489
16,RNRA,0.534
17,RNKA,0.541
18,RNWA,0.294
19,CRFC,≤ 0.2
20,AKST,≤ 0.2
21,DDYL,≤ 0.2
22,DYFD,≤ 0.2
23,RYQR,≤ 0.2
24,QVQY,≤ 0.2
25,RMTI,≤ 0.2
26,KKRY,≤ 0.2

row,Variant,one-hybrid fitness for binding parS DNA
1,IVRC,≤ 0.2
2,DLVM,≤ 0.2
3,RNDK,≤ 0.2
4,RNDM,≤ 0.2
5,RNNH,≤ 0.2
6,RNDG,0.679
7,RNNG,0.948
8,RNNN,0.385
9,LLYC,≤ 0.2
10,DVVM,≤ 0.2
11,PAYG,≤ 0.2
12,PDSP,≤ 0.2
13,THIF,≤ 0.2
14,ESHS,≤ 0.2
15,VADN,≤ 0.2
16,RKHS,0.832
17,RMHN,0.482
18,RKHD,≤ 0.2
19,RFHS,0.996
20,RCHD,≤ 0.2
21,RKHN,0.375
22,RFHP,≤ 0.2
23,RPHS,≤ 0.2
24,RMHD,≤ 0.2
25,RFHH,≤ 0.2
26,RMHS,0.979

row,Variant,one-hybrid fitness for binding parS DNA
1,RCHS,0.953
2,SNSI,≤ 0.2
3,KYKR,≤ 0.2
4,WCAL,≤ 0.2
5,YGRT,≤ 0.2
6,RSHH,≤ 0.2
7,RSHP,≤ 0.2
8,RAHN,0.481
9,RAHD,≤ 0.2
10,RSHS,1
11,RAHS,0.985
12,WEGR,≤ 0.2
13,ADSS,≤ 0.2
14,ALSE,≤ 0.2
15,KLGY,≤ 0.2
16,RVFD,≤ 0.2
17,RVAS,1.01
18,RVAH,0.225
19,RVAN,0.452
20,RVFN,0.399
21,RVFS,1.03
22,PPTK,≤ 0.2
23,IPLI,≤ 0.2
24,QGDC,≤ 0.2
25,PYSF,≤ 0.2
26,RMDW,≤ 0.2

row,Variant,one-hybrid fitness for binding parS DNA
1,RMVW,0.23
2,RMYW,0.216
3,RMKW,0.694
4,RMRW,0.586
5,RCKW,0.367
6,MALS,≤ 0.2
7,IADM,≤ 0.2
8,HDPK,≤ 0.2
9,FDHR,≤ 0.2
10,TTAR,≤ 0.2
11,QWPT,≤ 0.2
12,QFYR,≤ 0.2
13,VGKG,≤ 0.2
14,ATYA,≤ 0.2
15,DTRA,≤ 0.2
16,DTYA,≤ 0.2
17,RTRA,0.794
18,NTRA,≤ 0.2
19,RTYA,0.606
20,NWKG,≤ 0.2
21,RVDE,≤ 0.2
22,TNYG,≤ 0.2
23,PHTE,≤ 0.2
24,MVER,≤ 0.2
25,GAIS,≤ 0.2
26,VHEV,≤ 0.2

row,Variant,one-hybrid fitness for binding parS DNA
1,RCRG,0.927
2,RDYG,≤ 0.2
3,RDRG,≤ 0.2
4,RPRG,≤ 0.2
5,RCYG,1.04
6,RSRG,0.965
7,RPYG,≤ 0.2
8,RERG,0.388
9,RSRR,≤ 0.2
10,EMQT,≤ 0.2
11,RTTM,0.316
12,HGTT,≤ 0.2
13,LGRI,≤ 0.2
14,DCMT,≤ 0.2
15,VQTR,≤ 0.2
16,RYGT,0.853
17,RYCK,≤ 0.2
18,RYYK,≤ 0.2
19,RYWT,0.787
20,RYWP,≤ 0.2
21,RYCT,0.852
22,RYWD,≤ 0.2
23,RYCQ,≤ 0.2
24,RYYF,0.22
25,RYGY,0.42
26,RYYT,0.876

row,Variant,one-hybrid fitness for binding parS DNA
1,RYGK,≤ 0.2
2,TIPF,≤ 0.2
3,GWDS,≤ 0.2
4,DNAI,≤ 0.2
5,LTPR,≤ 0.2
6,DAHI,≤ 0.2
7,KFDS,≤ 0.2
8,TQIL,≤ 0.2
9,VNDP,0.246
10,RYRQ,≤ 0.2
11,RYSQ,≤ 0.2
12,RYRT,0.737
13,RYNE,≤ 0.2
14,RYRF,≤ 0.2
15,RYLP,≤ 0.2
16,RYLN,0.396
17,RYSM,0.302
18,RYLT,0.911
19,RYNQ,≤ 0.2
20,RYST,0.862
21,RYNT,0.819
22,DRTC,≤ 0.2
23,SSMT,≤ 0.2
